Assay results reported in PubChem BioAssay AID651871 (Sanford-Burnham Center for Chemical Genomics, 2012).
“And” between values parts separate entries of the source, which are not always exact repeats. Equal values may be shown once.

Test system: H9c2
Assay: protection of cardiomyocytes from stress damage, SAR follow-up, cell-based, panel, H9c2 and HL-1, ATP luminescence, set 2 (AID 651871);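 note: cells exposed to stressor for 2 h before ATP readout; reference of the scale not given here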
Settings: H9c2/HL-1 cardiomyocytes, 2-deoxyglucose stress, with 2-deoxyglucose; run 14, at 79 µM (top of the series)

| Structure (SMILES) | activity (protection/inhibition) |
| --- | --- |
| COc1ccc2c(c1OC)C(=O)N1c3ccccc3C(=O)N(Cc3cccc(Cl)c3Cl)C21 (stereo not drawn) | 74.7% and 78.2% and -6.22% |
| COc1ccc2nc(-c3cc(OC)c(OC)c(OC)c3)cc(C(=O)NCC(=O)Nc3ccc(C(C)=O)cc3)c2c1 | 89.3% |
| CCOC(=O)c1cccc(NC(=O)CNC(=O)c2cc(-c3cc(OC)c(OC)c(OC)c3)nc3ccccc23)c1 | 95.1% |
